Nrf2 activator = activators of Nrf2 (ARE) signaling. Potency, µM (top dose mostly 46.1 µM), for the others: at the top dose activation, actives largely listed as activators. AREc32 ARE-luciferase reporter (MCF7-derived line), luminescence, 24 h. AID 624171. 0.31% of 410,000 active; note: potency is the fitted concentration of half-maximal effect; % of control where 0% means no effect; nearly all actives have a fitted effect of over 65% in size
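Nrf2 activation is followed as ARE-luciferase induction in the AREc32 line after one day of compound treatment; luminescence is read with Steady-Glo.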
LDHA inh = LDHA (human) enzyme inhibition; activity change, % (values are at about 110 or 230 µM); AID 1347041; purified LDHA, NADH/diaphorase-resazurin fluorescence; stronger effect = lower value; 0.15% of 480,000 active; in the data active = activity change below about -30%; inconclusive = mostly about -25% to -30%;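 note: plate controls were DMSO wells for no effect and wells without enzyme for full effect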
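Resorufin fluorescence (ex540/em590), read at 0 and 20 min after diaphorase/resazurin addition, reports the NADH left after a 5 min room-temperature reaction of 2 nM human LDH5 with 0.06 mM NADH and 0.2 mM pyruvate.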
ALOX12 inh = blocks human arachidonate 12S-lipoxygenase; purified 12hLO, xylenol orange hydroperoxide absorbance; P18054; 1.1% of 580,000 active; Potency, µM (highest dose often 108 µM), for the others: top-dose activity change, negative = inhibition, hits mostly inhibitors; note: potency is the fitted concentration of half-maximal effect; % is set by controls: 0 for no effect and ±100 for the full control effect
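Purified human 12hLO (150 nM final) in 25 mM Hepes, 0.01% Triton X-100, pH 7.0 was preincubated 15 min at room temperature with compound. Then 40 uM arachidonic acid was added, 30 min. Hydroperoxide was read by Fe-XO absorbance ratio 573/405 nm.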
Nrf2 inh = Nrf2 pathway inhibition | A549 ARE-Fluc reporter, luciferase luminescence, 18-24 h | Potency, µM (doses to about 46 µM), without a hit: at the top dose activity change, negative = inhibition, hits mostly inhibitors | 2.1% of 360,000 active; note: potency is the fitted concentration of half-maximal effect; % is set by controls: 0 for no effect and ±100 for the full control effect; nearly all actives have a fitted effect of over 60% in size
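Nrf2 function is reported as luminescence of an ARE-controlled luciferase in A549 cells. Compounds were tested at several concentrations, and a CellTiter-Fluor read on the same wells flagged cytotoxicity.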
IDH1 R132H inh = blocks human mutant IDH1 R132H enzyme; O75874; IDH1-R132H enzyme, NADPH consumption, diaphorase/resazurin fluorescence; Potency, µM (titrated, usually from 76.6 µM), for the others: top-dose activity change, negative = inhibition, most hits filed as inhibitors; 0.093% of 390,000 active; AID 602179; note: potency is the fitted concentration of half-maximal effect; % is set by controls: 0 for no effect and ±100 for the full control effect; nearly all actives have a fitted effect of over 65% in size
Target sequence (O75874 whole entry R132H, stated change not applied): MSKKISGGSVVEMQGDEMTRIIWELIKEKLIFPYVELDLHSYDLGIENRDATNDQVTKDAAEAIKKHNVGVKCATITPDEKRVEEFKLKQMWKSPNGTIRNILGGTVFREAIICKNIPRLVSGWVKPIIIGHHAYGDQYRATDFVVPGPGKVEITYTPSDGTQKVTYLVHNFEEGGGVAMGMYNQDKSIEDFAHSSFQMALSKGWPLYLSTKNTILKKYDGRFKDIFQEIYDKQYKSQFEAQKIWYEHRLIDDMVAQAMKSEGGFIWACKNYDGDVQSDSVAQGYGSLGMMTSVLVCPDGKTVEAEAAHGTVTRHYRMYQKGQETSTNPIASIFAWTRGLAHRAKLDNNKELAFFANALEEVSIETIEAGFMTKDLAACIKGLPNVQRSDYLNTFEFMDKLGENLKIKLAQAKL
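IDH1-R132H (0.5 ug/mL dispensed) in pH 7.5 Tris buffer was preincubated 30 min with compound, then given a substrate mix of 0.016 mM NADPH and 2 mM alpha-KG for 80 min at room temperature; remaining NADPH was read by diaphorase/resazurin fluorescence.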
A549 tox = counter-screen for Nrf2 inhibitors: cytotoxicity in A549 cells. A549 ARE-Fluc cells, CellTiter-Fluor viability, 18-24 h. Potency, µM (doses to about 46 µM), without a hit: top-dose activity change, negative = cytotoxicity, most hits filed as inhibitors. 0.16% of 390,000 active; note: potency is the fitted concentration of half-maximal effect; % is set by controls: 0 for no effect and ±100 for the full control effect
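Cytotoxicity counterscreen: CellTiter-Fluor fluorescence was measured in A549 ARE_Fluc cells after 18-24 h of compound exposure in a concentration series. The subsequent BugLite luminescent read reports ARE-luciferase activity.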
An asterisk follows results filed as active; ? = inconclusive; . = not tested or not shown; ! = not active in a repeat; [ ] = another dose, or the depositor's remark. This is a sample that favours compounds with a hit; in the whole collection about 2.7% have one here. Unless noted, calls come from the whole dose curve; as a rule, active = well fitted curve in the direction sought with a large enough effect; inconclusive = small, poorly fitted or top-dose-only effect, or another doubt; inactive = no such curve, though single readings can be large; an effect the other way counts as inactive or inconclusive.

SMILES	Nrf2 activator	LDHA inh	ALOX12 inh	Nrf2 inh	IDH1 R132H inh	A549 tox
CC(=O)C1=C(O)C(=O)N(c2ccc(O)cc2)C1c1ccccc1Cl (centres undefined)	-0.8%	-3.3	?	?	0.1%	0.2%
COC(=O)c1sc(=S)n(-c2cccc(OC)c2)c1N	.	5.1	12.6µM*	.	.	.
NS(=O)(=O)c1ccc(Br)c(C(=O)OCc2ccc(Cl)c(Cl)c2)c1	.	-7.8	-16.6%	.	.	.
CCc1ccc(/C=C/C(=O)c2cc(Br)ccc(=O)c2O)cc1	?	-8.3	?	7.31µM*	-0.1%	?
C#CCNC(=O)CSc1nc(-c2cccs2)nc2ccccc12	.	10.9	0.0%	.	.	.
Cc1ccccc1NC(=O)N1CCCC(c2nc(-c3ccc(C(C)C)cc3)no2)C1 (centres undefined)	-0.7%	6.9	7.3%	5.8µM*	2.2%	?
O=C(Nc1cccc(S(=O)(=O)N2CCOCC2)c1)c1ccc2c(=O)n3c(nc2c1)CCCCC3	0.4%	-4.3	-2.6%	20.6µM*	2.8%	?
CCc1nnc2sc(-c3ccc(NC(=O)c4ccc5c(c4)OCCO5)cc3)nn12	0.6%	0.2	5.3%	2.59µM*	1.9%	-17.2%
Cc1ccc(-c2csc(=Nc3cccnc3)n2CCCN2CCCC2=O)cc1C	5.3%	-4.7	3.7%	?	-1.1%	-3.9%
Cc1onc(-c2ccccc2)c1C(=O)N/N=C/c1c[nH]c2ccccc12	8.4%	6.3	-3.9%	14.6µM*	20.8%	?
O=C(NCC(c1cccnc1)N1CCN(c2ccccc2F)CC1)c1ccc(F)cc1 (centres undefined)	1.0%	-10.6	-8.3%	-1.4%	-13.5%	0.9%
COc1cccc(C2C(C(=O)c3cc4ccccc4o3)=C(O)C(=O)N2c2cc(C)on2)c1OC (centres undefined)	17.6%	-7.5	?	-45.7%	-2.4%	?
Cc1ccc(-c2cc(C(=O)O)c3cc(Cl)ccc3n2)o1	.	8.4	7.94µM*!	.	.	.
CC(C)N(C(=O)N1CCN(c2ccnc3cc(Cl)ccc23)CC1)C(C)C	3.4%	-2.5	104.1%	9.2µM*	-4.0%	-3.6%
COc1ccc(C(CC(=O)c2ccc(C)cc2)Sc2ccccc2N)cc1 (centres undefined)	?	2.1	50.1µM*	.	17.7%	.
Cc1cccc(Nc2nc(N)c([N+](=O)[O-])c(N3CCN(C)CC3)n2)c1	7.3%	-2.5	-26.5%	4.8%	-1.9%	0.2%
COc1ccc(C(=O)NCCn2cc(SCc3cc(C)ccc3C)c3ccccc32)cc1	1.2%	7.5	-24.2%	18.4µM*	-5.5%	?
Cc1ccc(C(=O)OCC(=O)Nc2sc3c(c2C#N)CCCC3)cc1NC(=O)c1ccco1	3.1%	-5.8	35.5µM*	-25.3%	3.7%	-4.2%
O=C(NS(=O)(=O)Nc1ccccc1)C1=C(N2CCCC2)COC1=O	-0.2%	0.4	15.8µM*	7.2%	4.8%	1.8%
Cc1cc(C(=O)NC(=S)Nc2ccccc2N2CCCC2)ccc1[N+](=O)[O-]	0.3%	-8.6	-1.6%	?	0.4%	-28.4%
CCC(C(=O)NCCc1ccc(SC)cc1)n1nc(C)c2c(C)n(-c3ccc(C)cc3)nc2c1=O (centres undefined)	0.2%	2.8	-19.3%	-100.3%	7.7%	-12.5%
Cc1nc2ccccc2n1Cc1ccccc1Br	0.1%[9.22 µM]	-0.8	39.6%	4.3%	20.0%	0.9%
CC(C)(C)c1ccc(CC/C=N/O)cc1	.	-9.5	11.2µM*	.	.	.
CN(C)c1cccc(C(=O)NNc2c(Cl)cc(Cl)cc2Cl)c1	.	1.6	5.01µM*	.	.	.
C=CCSC1=N/C(=C\c2ccc(C(C)C)cc2)C(=O)S1	.	4.5	?	.	.	.
SMILES	Nrf2 activator	LDHA inh	ALOX12 inh	Nrf2 inh	IDH1 R132H inh	A549 tox
N#CC1=C(N)N2C(=C(C#N)C1c1ccc(Br)cc1)Nc1ccccc12 (centres undefined)	-1.2%	-1.3	-12.7%	11.6µM*	8.9%	?
COc1cc(/C=C2/C(=O)NN(c3ccc(C)c(Cl)c3)C2=O)cc([N+](=O)[O-])c1O	-0.3%	0.1	39.8µM*	-2.2%	24.9%	-15.0%
O=S(=O)(Nc1cccc2cccnc12)c1cc(F)ccc1F	.	2.6	25.4%	.	.	.
C=CCNc1nc(C(=O)OCC(=O)N(C)Cc2ccccc2)cs1	.	-7.9	?	.	.	.
COc1ccccc1CNC(=O)c1cccc(N(C)C)c1	2.3%	2.9	1.78µM*	17.6%	0.3%	-12.3%
COc1ccc(OC)c(C2CC(=O)N(Cc3ccc(C)cc3)c3c2c(C)nn3-c2nc(C)cc(C)n2)c1 (centres undefined)	.	9.0	15.3%	.	.	.
c1ccc(-c2cc3n(c2)CCc2ccccc2-3)cc1	9.5%	3.4	6.31µM*!	?	-2.7%	-4.4%
Cc1cc(C)c(-n2c(SCCS(=O)(=O)c3ccc(F)cc3)n[nH]c2=O)c(C)c1	8.91µM*	-14.6	273.8%	1.1%	3.1%	0.0%
CC(Nc1ccc([N+](=O)[O-])cn1)c1ccc(Cl)cc1 (centres undefined)	.	0.4	?	.	.	.
COC/C=C/C1=CC2=CC(=O)C(C)(OC(=O)c3cnc4ccccc4n3)C(=O)C2=CN1C(CO)CO (centres undefined)	-1.0%	-2.0	7.08µM*	5.8%	-3.7%	-11.0%
c1ccc2[nH]c(CSc3ccc4c(c3)OCCO4)nc2c1	.	-2.0	3.4%	.	.	.
O=C(O)c1cnc(-c2ccccc2)nc1Sc1ccccc1	-0.2%	-39.7*	21.4%	-15.2%	-3.5%	5.1%
O=C(CNC(=O)c1ccccc1)OC(C(=O)Nc1cc(C(F)(F)F)ccc1Cl)c1ccccc1 (centres undefined)	-0.8%	-2.0	-6.0%	13.3%	9.8%	0.4%
COc1ccc(-n2c(=O)c3c(n2Cc2ccccc2)CN(C(=O)COc2ccccc2)CC3)cc1	.	.	25.7%	.	.	.
CC(=O)c1ccc(OCCCN2CCCCC2)cc1	-0.9%	-32.2*	?	?	-5.2%	20.7%
CC(C)(C)c1cc(CC2(NCc3ccc(OC(F)(F)F)cc3)COC2)no1	.	.	23.0%[176 µM]	.	.	.
O=c1c2sc3nc(N4CCOCC4)c4c(c3c2ncn1-c1ccccc1)CCCC4	-0.5%	-3.6	-9.9%	13µM*	?	10.8%
CCC(C)(C(=O)NC1CCCCC1)N(Cc1cccs1)C(C)=O (centres undefined)	.	9.9	-0.7%	.	.	.
Cc1ccc(N2CCN(C(=O)CCc3c(C)nc4ncnn4c3C)CC2)c(C)c1	0.5%	1.2	-10.9%	18.4µM*	-4.8%	1.4%
Cc1csc(N/N=C/c2ccc([N+](=O)[O-])cc2)n1	-0.1%	-1.2	3.2%	17.5%	-9.1%	-8.8%
